This note sets out measurements from PubChem BioAssay (Tox21).

SMILES strings stand for the structures. Unmarked numbers belong to inactive results. Records with an inconclusive call do not appear. Active and inactive are the calls of the source. Unless noted, the call rests on the fitted dose curve; in most records, active means well fitted curve in the direction sought with a large enough effect in the repeat runs; inconclusive means weak or mixed curves; inactive means no such curve, though single readings can be large; an effect the other way counts as inactive or inconclusive.

A short description of assay [1]: qHTS assay for small molecule agonists of the p53 signaling pathway (AID 651631; calls by dose curve; further: nearly all actives have a fitted effect of over 15% in size). The method in brief:
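Beta-lactamase reporter activity under p53 response elements was quantified in HCT-116 cells by FRET fluorescence, following 16 h incubation with test compounds at 37 °C and 2 h substrate development at room temperature.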

The nature of assay [2]: qHTS assay for small molecules that induce genotoxicity in human embryonic kidney cells expressing luciferase-tagged ATAD5 (AID 651632). Further: nearly all actives have a fitted effect of over 15% in size. The method in brief:
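Luminescence read-out: after 16 hr compound exposure at 37C, ATAD5-luciferase HEK293T cells received Amplite, 30 min RT, then CCD imaging. A rise in signal marks genotoxic stress.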

Assay [3] can be described thus: qHTS assay for small molecule agonists of the p53 signaling pathway - cell viability (AID 651633; calls by dose curve;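 further: p53RE-bla HCT reporter cells with a stable beta-lactamase p53 reporter; series mostly up to about 83 µM; nearly all actives have a fitted effect of over 30% in size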). Summed up:
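p53RE-bla cells, seeded at 4,000 per well and rested 5 h at 37 C/5% CO2, received compounds in DMSO for 16 h at 37 C. CellTiter-Glo was then added, and luminescence was read after 30 min at room temperature to gauge cytotoxicity.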

The nature of assay [4]: qHTS assay for small molecule disruptors of the mitochondrial membrane potential - cell viability (AID 720634; calls by dose curve;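 further: human HepG2 liver cancer cells; series mostly up to about 83 µM; nearly all actives have a fitted effect of over 20% in size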). The method in brief:
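Luminescence from CellTiter-Glo (ATP content) gave viability in HepG2 cells, read in the same wells as the MMP dye assay after 1 hr compound exposure at 37 C.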

The nature of assay [5]: qHTS assay for small molecule disruptors of the mitochondrial membrane potential (AID 720635). Further: potency means the concentration at half of the fitted maximal effect. Summed up: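 HepG2 cells (2,000/well) attached overnight at 37C, then took compound for 1 hr at 37C, 5% CO2. Mito-MPS dye was added for 30 min; fluorescence was read at 490/535 nm (monomers) and 540/590 nm (aggregates).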
Assay [6] can be described thus: qHTS assay to test for compound auto fluorescence at 590 nm (red) in HepG2 cells (AID 720674). Summed up: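 Intrinsic compound fluorescence in the red window (Ex/Em 540/590 nm) is measured in attached HepG2 cells exposed for 1 hr, DMSO vehicle as baseline, benchmarked to Rose Bengal sodium.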
Assay [7] in a line: qHTS assay to test for compound auto fluorescence at 535 nm (green) in HepG2 cells (AID 720675).
Assay [8] can be described thus: qHTS assay to test for compound auto fluorescence at 460 nm (blue) in HEK293 cells (AID 720678). Summed up: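 HEK293, 2,000 cells/well, 10% dialyzed FBS; attach 4-5 hr 37C; pin compound or DMSO; o/n 37C/5% CO2; fluorescence 405/460 nm; triamterene-equivalent units.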
The nature of assay [9]: qHTS assay to test for compound auto fluorescence at 590 nm (red) in HEK293 cells (AID 720679). Summed up:
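Intensity at 540nm excitation and 590nm emission is reported as Rose Bengal sodium-equivalent autofluorescence. Measurements followed overnight exposure (37C, 5% CO2) of HEK293 cells, 2,000 per well, to 23 nL compound.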

The nature of assay [10]: qHTS assay to test for compound auto fluorescence at 535 nm (green) in HEK293 cells (AID 720680).
A short description of assay [11]: qHTS assay to test for compound auto fluorescence at 460 nm (blue) in HEK293 cell free culture (AID 720681). Summed up: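 Test compounds were pinned into cell-free culture medium (DMEM with 10% FBS) and fluorescence was read directly at Ex/Em 405/460 nm. Signals were expressed as fluorescence equivalents of triamterene, with DMSO vehicle as control.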
A short description of assay [12]: qHTS assay to test for compound auto fluorescence at 535 nm (green) in HEK293 cell free culture (AID 720682). Summed up:
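Each library compound, or DMSO control, is added by pintool to medium alone, comprising DMEM and 10% FBS. Emission at 535 nm following 485 nm excitation is quantified against fluorescein.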

The nature of assay [13]: qHTS assay to test for compound auto fluorescence at 590 nm (red) in HEK293 cell free culture (AID 720683). Summed up:
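Tox21 10K library compounds were pinned into cell-free DMEM with 10% FBS and fluorescence was read at excitation 540 nm. Activity is expressed as Rose Bengal sodium equivalency.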

Assay [14] in a line: qHTS assay to test for compound auto fluorescence at 460 nm (blue) in HepG2 cell free culture (AID 720685). The method in brief: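 Cell-free plates of MEM plus 10% FBS received 23 nL compound or DMSO vehicle; blue-channel (405/460 nm) intensity scored against triamterene as reference fluorophore.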
The nature of assay [15]: qHTS assay to test for compound auto fluorescence at 535 nm (green) in HepG2 cell free culture (AID 720686).
Assay [16] is described as follows: qHTS assay to test for compound auto fluorescence at 460 nm (blue) in HepG2 cells (AID 720687). Summed up: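 Cells (2,000/well in MEM with 10% FBS) attached overnight at 37 C, then were exposed to compound or DMSO for 1 hr at 37 C, 5% CO2. Fluorescence read at Ex/Em 405/460 nm, expressed as triamterene-equivalent signal.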
For assay [17], the target named is Glucocorticoid receptor (Homo sapiens) (UniProt P04150). Kind of assay: qHTS assay to identify small molecule agonists of the glucocorticoid receptor (GR) signaling pathway (AID 720691; active means well fitted activation curve with a large enough effect in the signal ratio in the repeat runs, not every such curve was filed as active; the % refers to the signal ratio). The method in brief: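 HeLa GR-bla reporter line; cells pre-incubated 4 h, compound in DMSO 18 h at 37 C; LiveBLAzer B/G FRET substrate 2 h RT; fluorescence intensity read-out.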
Chain of Glucocorticoid receptor (Homo sapiens) (P04150 whole entry, looked up): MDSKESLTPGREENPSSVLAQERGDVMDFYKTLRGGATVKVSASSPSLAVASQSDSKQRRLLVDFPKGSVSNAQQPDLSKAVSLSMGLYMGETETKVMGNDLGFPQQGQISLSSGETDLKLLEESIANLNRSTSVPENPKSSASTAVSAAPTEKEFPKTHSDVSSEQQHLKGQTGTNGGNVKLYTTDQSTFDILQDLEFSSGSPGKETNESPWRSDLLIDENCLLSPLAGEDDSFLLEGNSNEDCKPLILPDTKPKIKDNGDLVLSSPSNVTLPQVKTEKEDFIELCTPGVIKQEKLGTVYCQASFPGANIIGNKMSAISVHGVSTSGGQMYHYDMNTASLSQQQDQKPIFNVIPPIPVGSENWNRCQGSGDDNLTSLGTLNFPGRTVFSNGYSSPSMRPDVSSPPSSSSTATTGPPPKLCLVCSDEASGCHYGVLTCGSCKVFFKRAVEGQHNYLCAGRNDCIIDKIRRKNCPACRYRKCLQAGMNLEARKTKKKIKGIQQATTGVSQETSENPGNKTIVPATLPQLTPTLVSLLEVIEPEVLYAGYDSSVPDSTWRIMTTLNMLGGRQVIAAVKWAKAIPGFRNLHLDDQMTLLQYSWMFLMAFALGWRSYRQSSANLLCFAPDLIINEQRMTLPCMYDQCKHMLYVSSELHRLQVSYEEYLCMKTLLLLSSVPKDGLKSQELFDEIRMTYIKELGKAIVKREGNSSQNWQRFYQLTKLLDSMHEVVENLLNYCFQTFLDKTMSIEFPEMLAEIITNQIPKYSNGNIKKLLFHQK

Assay [18] shares this target. Kind of assay: qHTS assay to identify small molecule antagonists of the glucocorticoid receptor (GR) signaling pathway (AID 720692; active means well fitted inhibition curve with a large enough effect in the signal ratio in the repeat runs, not every such curve was filed as active; the % refers to the signal ratio). The method in brief:
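Read-out: beta-lactamase FRET substrate fluorescence, 2 h at room temperature, in HeLa cells stably carrying a GRE-driven bla reporter. Compounds were co-incubated with 5 nM dexamethasone agonist (final) for 18 h at 37 C.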

Assay [19] is described as follows: qHTS assay to test for compound auto fluorescence at 590 nm (red) in HepG2 cell free culture (AID 720684). The method in brief: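 Readout: intrinsic compound fluorescence at 590 nm emission after 540 nm excitation, scaled to Rose Bengal sodium. Matrix was cell-free MEM with 10% FBS; DMSO vehicle wells served as control.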
Assay [20] in a line: qHTS assay for small molecules that induce genotoxicity in human embryonic kidney cells expressing luciferase-tagged ATAD5 - cell viability (AID 651634; calls by dose curve; further: nearly all actives have a fitted effect of over 25% in size). Summed up:
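HEK293T ATAD5-luc cells, 2,000/well; compound 15.5 hr, 37C/5% CO2; CellTiter-Fluor 30 min, 37C; fluorescence read.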

On to `Cc1cn([C@H]2C[C@H](F)[C@@H](CO)O2)c(=O)[nH]c1=O`, for which the Potency result in assay [1], in [2], in [3], in [5], in assay [8] and in assay [11] was “inactive” in each case. For the same compound, the Potency entry in [14], in assay [16], in [17] and in assay [18] was “inactive” in each case. Besides, the outcome in [4], in assay [6], in [7], in assay [9], in assay [10] and in assay [12] was inactive. Further, the outcome in [13] and in assay [15] was inactive.
Take `O=[N+]([O-])C1(Br)COCOC1`: the Potency result in assay [1], in assay [2], in assay [3], in [8], in assay [14] and in [16] was “inactive” each time. Further, the Potency in [5] was 48.6 µM (active). Besides, the result in assay [6], in assay [7], in assay [9], in [10], in assay [12] and in assay [13] was inactive. Moreover, the result in [19] and in [15] was inactive.
`CC1CCCC(=O)C1=O` (stereo not drawn): the Potency result in assay [1], in assay [2], in assay [3], in assay [5], in assay [8] and in assay [11] was “inactive” each time. The Potency result in assay [14], in assay [16], in assay [17] and in [18] was “inactive” each time. Besides, the compound was classed as inactive in assay [4], in assay [6], in assay [7], in assay [9], in [10] and in assay [12]. The call in [13] and in assay [15] was inactive.
Turning to `NC(=O)CCCCC(N)=O`, the Potency result in assay [1], in assay [2], in assay [3], in assay [8], in [11] and in assay [14] was “inactive” each time. Also, the Potency entry in [16] and in assay [17] was “inactive” in each case. Besides, the outcome in assay [4], in assay [6], in assay [7], in assay [9], in assay [10] and in [12] was inactive. For the same compound, the call in assay [13], in assay [19] and in assay [15] was inactive.
As to `COc1ccc(N)c([N+](=O)[O-])c1`, the Potency result in assay [1], in assay [2], in assay [3], in assay [5], in assay [8] and in [11] was “inactive” in each case. Besides, the Potency result in [14], in assay [16], in assay [17] and in assay [18] was “inactive” each time. Moreover, the result in assay [4], in assay [6], in [7], in [9], in assay [10] and in assay [12] was inactive. Further, the call in assay [13], in assay [19] and in assay [15] was inactive.
For `CCCCCCCC(=O)OCCCCCC`, the Potency entry in [1], in [2], in [20], in assay [5], in [8] and in assay [11] was “inactive” in each case. In addition, the Potency result in [14], in [16], in assay [17] and in assay [18] was “inactive” in each case. The compound was classed as inactive in assay [4], in assay [6], in assay [7], in [9], in assay [10] and in [12]. Moreover, the call in [13], in assay [19] and in assay [15] was inactive.
As to `CCOC(=O)C(C)O` (stereo not drawn), the Potency result in assay [1], in assay [2], in [3], in assay [20], in assay [8] and in [11] was “inactive” throughout. Also, the Potency result in assay [14], in [16], in [17] and in [18] was “inactive” in each case. Besides, the outcome in assay [6], in assay [9], in assay [10], in [12], in assay [13] and in assay [19] was inactive. In assay [15], the compound was classed as inactive.
